Bead autofluor – counter-screen for toxin protease inhibitors: compound fluorescence | compound autofluorescence counterscreen, microsphere flow cytometry; hits give high values | fluorescence intensity (test concentration not listed) | 3.1% of 360,000 active | AID 624483; in the data active = fluorescence intensity above about 16000; inconclusive = no clear call, values can overlap the other calls
BoNT F protease – inhibitors of Botulinum neurotoxin F light chain protease; Multiplex microsphere protease cleavage assay, flow cytometry; inhibition, % at 10 µM; 0.22% of 360,000 active; AID 588497; in the data active = inhibition above about 35%, passing the limit was not always enough; inconclusive = no clear call, values can overlap the other calls; also: plate controls were buffer without enzyme for full effect and enzyme alone for no effect
BoNT A protease – blocks Botulinum neurotoxin A light chain protease | inhibition, % at 10 µM | 0.17% of 360,000 active | multiplex microsphere protease substrate cleavage, flow cytometry; also: plate controls were buffer without enzyme for full effect and enzyme alone for no effect
Anthrax LF prot – inhibitors of Bacillus anthracis lethal factor protease; multiplex microsphere protease cleavage assay, LF; inhibition, % at 10 µM; 0.12% of 360,000 active; AID 588501; also: plate controls were buffer without enzyme for full effect and enzyme alone for no effect
* hit, by the source's call; ? = inconclusive. Only some compounds are listed: those with a hit (about 3.5% of all), similar ones and a draw of the others. Rule as the data show it, unless noted: active = inhibition above about 30%; inconclusive = no clear call, values can overlap the other calls; inactive = below that.

SMILES	Bead autofluor	BoNT F protease	BoNT A protease	Anthrax LF prot
COc1ccc(NC2c3ncccc3C(=O)N2Cc2ccccc2)c(OC)c1 (stereo not drawn)	8556	-49	-2	-8
O=C(CCn1nc(-c2ccc(Cl)cc2)ccc1=O)N1CCN(c2ccc(F)cc2)CC1	4007	0	0	-5
Cc1ccc(S(=O)(=O)N2CCN(C(=O)CN3CCc4ccccc4C3)CC2)cc1	21614*	-5	-2	0
Cc1ccc(-n2c(=O)cc(NCc3cccnc3)[nH]c2=O)cc1	21543*	2	2	0
CCN(CC)S(=O)(=O)c1cccc(C(=O)NC(C(=O)NNC(=O)c2ccccc2F)C(C)C)c1 (stereo not drawn)	2889	1	-1	-11
O=C(NCc1ccc(F)cc1)N1CCN(S(=O)(=O)c2ccccc2F)CC1	3663	2	-1	6
C=CCn1c(SCC(=O)Nc2cc(NC(C)=O)ccc2OC)nnc1-c1ccccn1	19382*	1	?	0
CCOc1ccccc1NC(=O)CC1NCCNC1=O (stereo not drawn)	18163*	7	4	-14
CNCc1ccccc1OCC(=O)Nc1ccccc1OC	17627*	-5	-4	-2
CN=c1scc(-c2ccccc2F)n1/N=C(\C)c1cccnc1	2094	-2	0	-2
COc1ccccc1CCNC(=O)C(=O)Nc1cc2c3c(c1)CC(=O)N3CCC2	4015	7	2	2
C[C@H]1CN([C@@H](C)CO)C(=O)CCCn2cc(nn2)CO[C@@H]1CN(C)C(=O)CCC(F)(F)F	3543	-4	0	-1
COc1ccc(CNS(=O)(=O)c2ccc(OC)cc2)cc1	2583	-18	-1	-3
O=C(O)CCc1nn2c3ccccc3n(CCN3CCCCC3)c2nc1=O	17537*	-6	-4	0
Cc1ccccc1NC(=S)NCc1ccc2c(c1)cc(C)n2C	4862	-20	12	0
CCn1nc([N+](=O)[O-])c(C(C#N)c2nc3cc(C(F)(F)F)ccc3s2)c(Cl)c1=O (stereo not drawn)	22515*	0	2	-3
CC(=O)N(CCC1(C(C)C)CCOC(C)(C)C1)Cc1ccco1 (stereo not drawn)	19564*	1	?	0
CC(=O)C[C@@H](O)CC(=O)[C@@H]1OC(=O)CCCCCCCc2ccccc21	3072	2	0	-8
COC(=O)c1ccccc1NC(=O)Oc1ccc(F)cc1	16560*	-3	-1	-3
CCCCC(=O)N1CCCC(C(=O)OCC)C1 (stereo not drawn)	22655*	0	-1	-1
Cc1ccc(NC(=O)c2ccc3nccnc3c2)c(C)c1	5597	1	-3	-3
O=C(O)CNC(=O)c1ccc(S(=O)(=O)N2CCOCC2)cc1	20309*	2	1	1
CCN1c2ccccc2NC2C1C(C(C)=O)C(=O)N2c1ccc(Cl)cc1 (stereo not drawn)	19587*	4	20	9
CN(C)CCNC(=O)c1cc2cc(Br)ccc2oc1=O	10526	-13	-1	0
Cc1ccc2c(c1)-c1cc(C)nn1C(c1ccc3c(c1)OCO3)N2 (stereo not drawn)	?	17	2	?
SMILES	Bead autofluor	BoNT F protease	BoNT A protease	Anthrax LF prot
Cc1occc1-c1nnc(SCC(=O)N(C)C)o1	19878*	0	0	4
Cc1ccc(-c2n[nH]c(=S)n2Cc2ccccc2)cc1	22893*	3	?	-1
CCN(CC(=O)Nc1c(F)cccc1F)C(=O)c1ccc2ncsc2c1	49356*	-311	-181	-42
CCc1ncc(C(O)c2ccc(Cl)cc2)n1Cc1ccccc1 (stereo not drawn)	2926	-5	-1	-8
c1ccc(CSc2nnnn2-c2ccccc2)cc1	9762	-6	-1	-4
CC(C)(C)c1ccc(C(=O)N2CCC2(C)C(=O)NS(=O)(=O)c2ccc(C#N)cc2)cc1 (stereo not drawn)	4012	-12	0	-9
CC1=C(C(=O)N2CCOCC2)CC(CC(=O)NCCCN(C)C)C(=O)N1Cc1ccc(F)cc1 (stereo not drawn)	5951	6	1	-3
CCOc1ccc(NC(=O)NC2CCCCCCC2)cc1	6558	-7	-3	-1
Cc1ccc(CN2CCNC(=O)C2CC(=O)O)cc1 (stereo not drawn)	5174	-8	0	-5
CCc1nc2ccc(C(=O)N3CCN(C(=O)c4ccco4)CC3)cn2c1N(C)C(=O)Nc1ccccc1OC	3840	6	0	-11
CCCNCc1cc(OC)c(OCC(=O)Nc2ccccc2)cc1Br	4051	-9	-1	-3
CN(CC(=O)Nc1nc2ccccc2s1)S(=O)(=O)c1ccc(Br)cc1	21220*	4	3	0
CCOC(=O)c1c(C)[nH]c(C(=O)CN2CCOCC2)c1C	23350*	-2	0	-2

Source: PubChem BioAssay
